Laboratory results published in PubChem BioAssay (EPA / NIEHS).
Inconclusive results are not listed. The source made the active and inactive calls. How the source made its calls: active means hit-call score of the fitted dose curve at least 0.9, where 1 is the maximum; inconclusive means response in the unintended direction; inactive means score below 0.9.

Tested on: not listed separately
Assay: ACEA_ER_AUC_viability: ACEA Biosciences xCELLigence Real-Time Cell Analysis on Estrogen Receptor Agonism for Viability (AID 2283782);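 further: continuous compound exposure with impedance area under curve over 80 h; hit means loss of impedance signal meaning reduced cell growth or viability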
In short: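 T-47D human breast cells in phenol red-free RPMI1640 with 10% charcoal-stripped FBS were dosed with an 8-point 1:4 dilution series from 100 uM top final concentration, in duplicate. Impedance-based growth was followed for 80 h; AUC analysed versus DMSO.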

| SMILES | AC50 | outcome |
| --- | --- | --- |
| N#CCCC(Br)(C#N)CBr (stereo not drawn) | 10.9 µM (active) | – |
| Oc1cc(Cl)c(Cl)cc1Cl | – | inactive |
| O=CCCl | 10.3 µM (active) | – |
| CCOC(=O)c1ccccc1S(=O)(=O)NC(=O)Nc1nc(Cl)cc(OC)n1 | – | inactive |
| O=C1C=CC(=O)c2ccccc21 | 22.5 µM (active) | – |
| O=[N+]([O-])c1ccccc1O | – | inactive |
| O=C(Cc1ccccc1)OCCc1ccccc1 | 82.5 µM (active) | – |
| O=[N+]([O-])c1ccc(Cl)c([N+](=O)[O-])c1 | 1.55 µM (active) | – |
| O=C(N[C@H]1CN2CCC1CC2)c1ccc2c(c1)OCCO2 | – | inactive |
| c1ccc(-c2cccc(-c3ccccc3)c2)cc1 | 24.4 µM (active) | – |
| CC1(C)[C@H](C(=O)O[C@H](C#N)c2cccc(Oc3ccccc3)c2)[C@@H]1/C=C(\Cl)C(F)(F)F | 42.5 µM (active) | – |
| BrCCCCBr | – | inactive |

Biological target: AR (gene 367) (UniProt P10275)
Sequence (P10275 whole entry, looked up): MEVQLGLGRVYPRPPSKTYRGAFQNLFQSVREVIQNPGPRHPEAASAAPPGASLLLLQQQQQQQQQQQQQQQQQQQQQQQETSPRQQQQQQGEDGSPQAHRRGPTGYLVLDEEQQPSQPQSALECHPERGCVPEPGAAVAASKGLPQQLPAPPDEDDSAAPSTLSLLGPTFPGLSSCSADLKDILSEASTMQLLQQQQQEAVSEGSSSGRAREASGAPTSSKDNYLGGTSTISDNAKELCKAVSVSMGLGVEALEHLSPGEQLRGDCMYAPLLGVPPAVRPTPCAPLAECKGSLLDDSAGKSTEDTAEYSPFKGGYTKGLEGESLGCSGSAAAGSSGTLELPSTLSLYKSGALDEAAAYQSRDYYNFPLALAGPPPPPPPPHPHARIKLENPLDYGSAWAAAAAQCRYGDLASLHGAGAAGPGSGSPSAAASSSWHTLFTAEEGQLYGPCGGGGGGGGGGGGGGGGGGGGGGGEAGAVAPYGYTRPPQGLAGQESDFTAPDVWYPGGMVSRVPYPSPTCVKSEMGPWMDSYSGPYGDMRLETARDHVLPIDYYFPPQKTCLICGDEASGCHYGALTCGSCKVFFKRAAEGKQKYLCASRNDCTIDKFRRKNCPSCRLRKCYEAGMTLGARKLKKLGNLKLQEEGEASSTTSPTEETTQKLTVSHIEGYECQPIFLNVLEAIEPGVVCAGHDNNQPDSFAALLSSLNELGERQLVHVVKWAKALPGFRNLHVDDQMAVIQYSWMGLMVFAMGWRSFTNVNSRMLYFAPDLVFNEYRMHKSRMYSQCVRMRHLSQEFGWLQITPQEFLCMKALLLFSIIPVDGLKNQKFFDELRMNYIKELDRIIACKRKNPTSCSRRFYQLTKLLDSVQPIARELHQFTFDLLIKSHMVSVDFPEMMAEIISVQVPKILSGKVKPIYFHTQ
Assay: ACEA_AR_agonist_80hr: ACEA Biosciences xCELLigence Real-Time Cell Analysis on Androgen Receptor Agonism for Proliferation (AID 2283783);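 further: hits increase impedance growth signal above DMSO baseline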
In short: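 22Rv1 human prostate cancer cells were seeded after preconditioning in assay medium and monitored overnight, then dosed in an eight-point 1:4 dilution series from 100 uM (≤0.5% DMSO). Impedance-based growth was read at 80 h, gain-of-signal versus DMSO.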

| SMILES | outcome |
| --- | --- |
| C=CC(Cl)CCl (stereo not drawn) | inactive |
| O=[N+]([O-])c1ccc(Cl)c([N+](=O)[O-])c1 | inactive |
| O=C(N[C@H]1CN2CCC1CC2)c1ccc2c(c1)OCCO2 | inactive |

Tested on: not listed separately
Assay: STM_H9_NormalizedViability: Cytotoxicity Assessment at 120 hours in the Stemina devTOX quickPredict H9 human embryonic stem cell (hESC)-based Assay (AID 2283784)
In short: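 Undifferentiated H9 hESCs kept pluripotent were exposed to compound, with media and chemical replaced every 24h. CellTiter-Fluor protease-substrate fluorescence was background-corrected and normalized per plate to the 0.1% DMSO vehicle; signal loss indicates reduced viability.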

| SMILES | AC50 | outcome |
| --- | --- | --- |
| N#CCCC(Br)(C#N)CBr (stereo not drawn) | 95.3 µM (active) | – |
| CC(C)O.CC(C)O.OCCN(CCO)CCO.OCCN(CCO)CCO.[Ti] | – | inactive |
| O=[N+]([O-])c1ccc(Cl)c([N+](=O)[O-])c1 | 16.5 µM (active) | – |
| OCCN(CCO)CCO | – | inactive |

Biological target: AR (gene 367) (UniProt P10275)
Assay: ACEA_AR_antagonist_80hr: ACEA Biosciences xCELLigence Real-Time Cell Analysis on Androgen Receptor Antagonism for Proliferation (AID 2283787);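 further: hits lower the impedance growth signal relative to DMSO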
In short: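 Impedance readout (RT-CES), 80 h post-dose; loss-of-signal vs DMSO baseline. 22Rv1 cells in assay medium. Compounds: 8-pt 1:4 series, max 100 uM final, up to 0.5% DMSO; n = 2.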

| SMILES | outcome | AC50 |
| --- | --- | --- |
| Cc1cc(Cl)ccc1OCCCC(=O)O | inactive | – |
| C=CC(Cl)CCl (stereo not drawn) | inactive | – |
| O=[N+]([O-])c1ccc(Cl)c([N+](=O)[O-])c1 | – | 24.8 µM (active) |
| O=C(N[C@H]1CN2CCC1CC2)c1ccc2c(c1)OCCO2 | inactive | – |
